Assay [1] is described as follows: qHTS of pediatric cancer cell lines to identify multiple opportunities for drug repurposing: Confirmatory screen for LAN-5 cells (AID 1347113). Also: nearly all actives have a fitted effect of over 65% in size. Also: potency is read from the fitted curve at half-maximal effect. The conditions noted are these: LAN-5 neuroblastoma cell viability; series mostly up to 45.9 µM. In short, it runs like this: (§1)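 Cells (500-1,000/well) in growth media were settled 5 h at 37 degrees C, then given compounds for 48 h. Viability was read as CellTiter-Glo luminescence. Primary runs used MIPE at 11 points (0.78 nM-46 µM) and NPC at 8 points (0.59 nM-46 µM); follow-ups used 11 points.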
For orientation: qHTS replaces the single test concentration by a dilution series.

Assay [2] in a line: qHTS of pediatric cancer cell lines to identify multiple opportunities for drug repurposing: Confirmatory screen for DAOY cells (AID 1347114). Also: nearly all actives have a fitted effect of over 65% in size. Also: potency is read from the fitted curve at half-maximal effect. The settings on record: DAOY medulloblastoma cells viability, cytotoxicity qHTS; series mostly up to 45.9 µM. Put shortly: (§2)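 Viability measured as metabolically active cells via CellTiter-Glo luminescence following 48 hours of compound exposure, 11-point dilutions in confirmatory testing. 500-1,000 cells/well plated 5 hours before dosing; controls were DMSO and 2.3 µM bortezomib.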

Assay [3] is described as follows: qHTS of pediatric cancer cell lines to identify multiple opportunities for drug repurposing: Confirmatory screen for SJ-GBM2 cells (AID 1347116). Also: nearly all actives have a fitted effect of over 60% in size. Also: potency is read from the fitted curve at half-maximal effect. The conditions noted are these: SJ-GBM2 glioblastoma cells, viability; series mostly up to 45.9 µM. Put shortly:
as §2

A short description of assay [4]: qHTS of pediatric cancer cell lines to identify multiple opportunities for drug repurposing: Confirmatory screen for BT-37 cells (AID 1347117). Also: nearly all actives have a fitted effect of over 55% in size. Also: potency is read from the fitted curve at half-maximal effect. The settings on record: BT-37 pediatric cancer cells, viability; series mostly up to 45.9 µM. In short, it runs like this:
as §1

Assay [5] can be described thus: qHTS of pediatric cancer cell lines to identify multiple opportunities for drug repurposing: Confirmatory screen for MG 63 (6-TG R) cells (AID 1347119). Also: nearly all actives have a fitted effect of over 55% in size. Also: potency is read from the fitted curve at half-maximal effect. The conditions noted are these: MG-63 (6-TG resistant) osteosarcoma viability; series mostly up to 45.9 µM. In short, it runs like this: as §1
Assay [6] is described as follows: qHTS of pediatric cancer cell lines to identify multiple opportunities for drug repurposing: Confirmatory screen for control Hh wild type fibroblast cells (AID 1347121). Also: nearly all actives have a fitted effect of over 70% in size. The conditions noted are these: viability qHTS; series mostly up to 45.9 µM. Put shortly: as §1
Assay [7] can be described thus: qHTS of pediatric cancer cell lines to identify multiple opportunities for drug repurposing: Confirmatory screen for Rh41 cells (AID 1347123). Also: nearly all actives have a fitted effect of over 60% in size. Also: potency is read from the fitted curve at half-maximal effect. The settings on record: Rh41 rhabdomyosarcoma cells, viability/cytotoxicity qHTS; series mostly up to 45.9 µM. Put shortly: as §1
A short description of assay [8]: qHTS of pediatric cancer cell lines to identify multiple opportunities for drug repurposing: Confirmatory screen for RD cells (AID 1347124).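 Also: cells exposed to compound for 48 h before viability readout; nearly all actives have a fitted effect of over 65% in size.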 The settings on record: RD rhabdomyosarcoma cell viability; series mostly up to 45.9 µM. In short, it runs like this:
as §1

The nature of assay [9]: qHTS of pediatric cancer cell lines to identify multiple opportunities for drug repurposing: Confirmatory screen for Rh18 cells (AID 1347125). Also: nearly all actives have a fitted effect of over 55% in size. Also: potency is read from the fitted curve at half-maximal effect. The settings on record: Rh18 rhabdomyosarcoma cells, viability; series mostly up to 45.9 µM. In short, it runs like this:
as §1

Assay [10] can be described thus: qHTS of pediatric cancer cell lines to identify multiple opportunities for drug repurposing: Confirmatory screen for Rh30 cells (AID 1347126). Also: nearly all actives have a fitted effect of over 55% in size. The settings on record: Rh30 rhabdomyosarcoma cell viability; series mostly up to 45.9 µM. Put shortly: as §1
The nature of assay [11]: qHTS of pediatric cancer cell lines to identify multiple opportunities for drug repurposing: Confirmatory screen for Saos-2 cells (AID 1347127). Also: nearly all actives have a fitted effect of over 60% in size. Also: potency is read from the fitted curve at half-maximal effect. The settings on record: Saos-2 osteosarcoma cell viability; series mostly up to 45.9 µM. Put shortly: as §1
The nature of assay [12]: qHTS of pediatric cancer cell lines to identify multiple opportunities for drug repurposing: Confirmatory screen for OHS-50 cells (AID 1347128). Also: potency is read from the fitted curve at half-maximal effect. The settings on record: OHS-50 osteosarcoma cells viability; series mostly up to 45.9 µM. In short, it runs like this:
as §1

Assay [13] can be described thus: qHTS of pediatric cancer cell lines to identify multiple opportunities for drug repurposing: Confirmatory screen for SK-N-SH cells (AID 1347129).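 Also: cells exposed to compound for 48 h before viability read; nearly all actives have a fitted effect of over 60% in size.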 Also: potency is read from the fitted curve at half-maximal effect. The conditions noted are these: SK-N-SH neuroblastoma cell viability; series mostly up to 46.1 µM. Put shortly: as §1
Assay [14] deals with Zika virus NS2B-NS3 protease. Description: Primary screen GU AMC qHTS for Zika virus inhibitors (AID 1347154). Also: nearly all actives have a fitted effect of over 70% in size. The conditions noted are these: Zika NS2B-NS3 unlinked protease, AMC fluorogenic substrate; series mostly up to 54.1 µM. In short, it runs like this: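 Unlinked Zika NS2B hydrophilic domain/NS3 protease domain noncovalent complex (25 nM final) in 10 mM Tris-HCl pH 8.0, 0.01% Tween 20, with AMC peptide substrate. Fluorescence (ex 340, em 450 nm) change over 15 min, room temperature; percent inhibition fitted to 4-parameter Hill equation.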

A short description of assay [15]: qHTS of pediatric cancer cell lines to identify multiple opportunities for drug repurposing: Confirmatory screen for NB-EBc1 cells (AID 1347115).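 Also: cells exposed to compound for 48 h before the viability read; nearly all actives have a fitted effect of over 45% in size.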 Also: potency is read from the fitted curve at half-maximal effect. The conditions noted are these: NB-EBc1 neuroblastoma cells, viability (cytotoxicity); series mostly up to 45.9 µM. Put shortly:
as §1

Assay [16] is described as follows: qHTS of pediatric cancer cell lines to identify multiple opportunities for drug repurposing: Confirmatory screen for TC32 cells (AID 1347118).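 Also: cells exposed to compound for 48 h before the read; nearly all actives have a fitted effect of over 65% in size.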 Also: potency is read from the fitted curve at half-maximal effect. The conditions noted are these: TC32 Ewing sarcoma cells viability qHTS; series mostly up to 45.9 µM. Put shortly: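 Luminescent CellTiter-Glo read-out of metabolically active TC32 cells after 48 h compound exposure. Primary: MIPE 11-point, 0.78 nM–46 µM; NPC 8-point, 0.59 nM–46 µM. Confirmatory: 11-point dilutions.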

Assay [17] has as its target N-terminal Xaa-Pro-Lys N-methyltransferase 1 (Homo sapiens) (UniProt Q9BV86). The experiment in a line: qHTS Assay for Inhibitors of N-terminal methyltransferase 1 (NTMT1): LOPAC validation of the NTMT1 SAHH-coupled ThioGlo3 Assay (AID 1347143). Also: nearly all actives have a fitted effect of over 70% in size. The settings on record: recombinant NTMT1, SAHH-coupled ThioGlo3 fluorescence; series mostly up to 114 µM. In short, it runs like this:
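Fluorescence read-out (excitation 340nm, emission 450nm) of SAH-derived thiol, measured via SAHH coupling and ThioGlo3, taken immediately and after a 30 min room-temperature reaction, then normalized to the background read. Enzyme: NTMT1 at 125nM; cofactor SAM 100uM in the added reagent.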

The target in the next assay is Furin (Homo sapiens) (UniProt P09958). The experiment in a line: Furin counterscreen qHTS for Zika virus inhibitors (AID 1347149).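 Also: purified recombinant full-length human furin enzyme at 5 nM; fluorescence gain from furin cutting a BOC-RVRR-AMC peptide substrate over 15 min; top concentration of the series differs between compounds; nearly all actives have a fitted effect of over 70% in size.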 The settings on record: furin enzymatic counterscreen, fluorogenic substrate; series mostly up to 57.5 µM. Put shortly: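 Fluorogenic cleavage of BOC-RVRR-AMC (2 microM final, Km ~15 µM) was monitored (ex 340, em 450 nm) at 37C after 15 min RT preincubation of 5 nM furin with compounds in HEPES pH 7.0 buffer with CaCl2 and Triton X-100. Percent inhibition was fitted to a 4-parameter Hill curve.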
Sequence of Furin (Homo sapiens) (P09958 whole entry, looked up): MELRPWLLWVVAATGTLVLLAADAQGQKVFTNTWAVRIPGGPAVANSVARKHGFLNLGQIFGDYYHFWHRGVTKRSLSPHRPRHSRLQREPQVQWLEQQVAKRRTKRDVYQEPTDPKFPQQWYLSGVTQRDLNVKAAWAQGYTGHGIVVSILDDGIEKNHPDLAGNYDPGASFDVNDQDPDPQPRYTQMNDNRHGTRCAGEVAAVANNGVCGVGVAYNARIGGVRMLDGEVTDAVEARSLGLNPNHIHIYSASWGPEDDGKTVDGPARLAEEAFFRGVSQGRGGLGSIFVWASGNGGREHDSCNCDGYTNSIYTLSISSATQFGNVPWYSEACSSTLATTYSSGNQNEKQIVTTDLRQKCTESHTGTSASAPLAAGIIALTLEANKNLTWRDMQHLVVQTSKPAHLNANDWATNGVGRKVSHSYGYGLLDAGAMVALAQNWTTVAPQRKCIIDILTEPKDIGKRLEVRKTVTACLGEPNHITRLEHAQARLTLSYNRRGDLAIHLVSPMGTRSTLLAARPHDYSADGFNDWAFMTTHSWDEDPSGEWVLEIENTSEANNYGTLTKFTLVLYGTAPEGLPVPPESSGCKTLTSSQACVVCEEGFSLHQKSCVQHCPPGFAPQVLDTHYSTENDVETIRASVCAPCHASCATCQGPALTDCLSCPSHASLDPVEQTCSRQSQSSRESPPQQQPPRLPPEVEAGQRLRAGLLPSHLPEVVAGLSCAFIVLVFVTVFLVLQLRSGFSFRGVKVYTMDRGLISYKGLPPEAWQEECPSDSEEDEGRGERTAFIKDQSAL
(In general: Counterscreens check selectivity or assay interference.)

Assay [18] concerns Zika virus NS2B-NS3 protease (unlinked). The experiment in a line: Optimization of GU AMC qHTS for Zika virus inhibitors: Unlinked NS2B-NS3 protease assay (AID 1347151). Also: nearly all actives have a fitted effect of over 80% in size. Also: potency is read from the fitted curve at half-maximal effect. The conditions noted are these: recombinant ZIKV NS2B-NS3 protease, fluorogenic AMC substrate; series mostly up to 52.5 µM. Put shortly:
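Fluorescence read-out (340 nm ex / 450 nm em) of AMC peptide cleavage, taken immediately and after 15 min at room temperature (~20% conversion). Enzyme was the unlinked NS2B–NS3 complex at 25 nM in Tris pH 8.0 buffer.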

In assay [19] the test system is Zika virus NS2B-NS3 protease (unlinked complex). Description: Confirmatory screen GU AMC qHTS for Zika virus inhibitors (AID 1347153). Also: nearly all actives have a fitted effect of over 70% in size. The conditions noted are these: Recombinant NS2B-NS3 protease, AMC substrate fluorescence; series mostly up to 57.1 µM. In short, it runs like this: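 Noncovalent NS2B hydrophilic domain/NS3 protease complex (25 nM) in 10 mM Tris-HCl pH 8.0, 0.01% Tween 20 was preincubated 15 min at room temperature with compounds. Then 10 µM AMC substrate (Km 18.3 µM) was added; fluorescence was read over 15 min and fitted to a 4-parameter Hill equation.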

Molecules are shown by their SMILES. Results filed as inconclusive are left out. The source made the active and inactive calls. Calls follow the shape of the dose curve; as a rule, active = well fitted curve in the direction sought with a large enough effect; inconclusive = small, poorly fitted or top-dose-only effect, or another doubt; inactive = no such curve, though single readings can be large; an effect the other way counts as inactive or inconclusive.

Sequence of N-terminal Xaa-Pro-Lys N-methyltransferase 1 (Homo sapiens) (Q9BV86 whole entry, looked up): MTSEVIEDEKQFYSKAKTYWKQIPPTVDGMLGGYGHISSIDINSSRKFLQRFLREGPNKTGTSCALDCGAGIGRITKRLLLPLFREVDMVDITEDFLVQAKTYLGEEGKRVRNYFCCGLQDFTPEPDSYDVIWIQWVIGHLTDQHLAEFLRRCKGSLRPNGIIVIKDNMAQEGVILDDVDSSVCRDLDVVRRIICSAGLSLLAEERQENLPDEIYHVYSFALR

Turning to `COc1ccc(-c2oc3cc(OC)ccc3c2C(=O)c2ccc(C#N)cc2)cc1`, the Potency entry in assay [1], in assay [2], in assay [3], in assay [4], in assay [5] and in assay [6] was “inactive” each time. Also, the Potency entry in assay [7], in assay [8], in assay [9], in assay [10], in assay [11] and in [12] was “inactive” throughout. Moreover, the Potency entry in assay [13] and in [14] was “inactive” throughout.

With `CCN(CC)CCCC(C)Nc1ccnc2cc(Cl)ccc12` (configuration not stated), the Potency entry in [1], in assay [2], in assay [15], in assay [4], in assay [16] and in assay [6] was “inactive” each time. The Potency entry in [7], in assay [8], in [9], in assay [10], in assay [11] and in assay [12] was “inactive” each time. Further, the Potency entry (in assay [13]; in assay [17]; with Furin (Homo sapiens); in assay [19]; in assay [14]) was “inactive” in each case. In addition, in assay [18], the Potency was 15 µM (active).

As for `Cn1cnc2c(F)c(Nc3ccc(Br)cc3Cl)c(C(=O)NOCCO)cc21`, the Potency entry in assay [1], in [15], in assay [16], in assay [6], in assay [7] and in assay [8] was “inactive” throughout. The Potency result in assay [9], in [10], in [11] and in [14] was “inactive” in each case.

Take `Cc1cn[nH]c1`: the Potency entry in assay [1], in assay [2], in assay [15], in [3], in assay [4] and in assay [16] was “inactive” in each case. The Potency result in [6], in assay [7], in assay [8], in assay [9], in assay [10] and in [11] was “inactive” throughout. Besides, the Potency result in assay [12], in assay [13], in [18] and in assay [14] was “inactive” in each case.

Regarding `CO[C@@H]1[C@H](N(C)C(=O)c2ccccc2)C[C@H]2O[C@]1(C)n1c3ccccc3c3c4c(c5c6ccccc6n2c5c31)C(=O)NC4`, the Potency entry in assay [2], in assay [6], in [7], in [10] and in [13] was “inactive” throughout. In addition, the Potency in assay [9] is 4.14 µM (active).

As for `NC(=O)c1ccc(I)c([N+](=O)[O-])c1`, the Potency result in assay [1], in assay [15], in assay [3], in [4], in [5] and in [6] was “inactive” throughout. Further, the Potency result in assay [8], in assay [9], in assay [11], in assay [12] and in assay [14] was “inactive” each time. Moreover, the Potency is 61.8 µM (active) in assay [2], 39 µM (active) in [16], 43.7 µM (active) in [7] and 55.4 µM (active) in assay [13].

With `Oc1cccc(-c2nc(N3CCOCC3)c3oc4ncccc4c3n2)c1`, the Potency is 0.537 µM (active) in assay [1]; 13.5 µM (active) in assay [15]; 2.93 µM (active) in assay [3]; 0.851 µM (active) in [4]; 0.427 µM (active) in [16]; 0.135 µM (active) in assay [5]. Further, the Potency in assay [7] was 0.522 µM (active); in [9], 1.7 µM (active); in assay [11] it was 0.38 µM (active); in assay [12], 3.02 µM (active); in assay [13] it was 4.18 µM (active).

Take `NC(N)=NC(=O)c1nc(Cl)c(N)nc1N`: the Potency result in assay [1], in [2], in assay [15], in [3], in assay [5] and in assay [6] was “inactive” in each case. The Potency entry in assay [7], in [8], in assay [9], in [12] and in assay [13] was “inactive” each time. In addition, in assay [18], the Potency was 23.8 µM (active).

The values above are taken from PubChem BioAssay (NCATS).
